{"source": "PubChem BioAssay (EPA / NIEHS)", "note": "Records with an inconclusive call do not appear. Some structures have more than one record in an assay (separate samples or runs), and their calls can disagree. Active and inactive are the calls of the source. How the source made its calls: active means hit-call score of the fitted dose curve at least 0.9, where 1 is the maximum; inconclusive means response in the unintended direction; inactive means score below 0.9. Where a SMILES comes first, the peptide text is derived from it. [ ]: non-standard residue; d: D form. Orn = NCCC[C@H](N)C(=O)O"}
{"target": "Cellular tumor antigen p53 (Homo sapiens) (UniProt P04637)", "sequence (P04637 whole entry, looked up, the tested form may be a part)": "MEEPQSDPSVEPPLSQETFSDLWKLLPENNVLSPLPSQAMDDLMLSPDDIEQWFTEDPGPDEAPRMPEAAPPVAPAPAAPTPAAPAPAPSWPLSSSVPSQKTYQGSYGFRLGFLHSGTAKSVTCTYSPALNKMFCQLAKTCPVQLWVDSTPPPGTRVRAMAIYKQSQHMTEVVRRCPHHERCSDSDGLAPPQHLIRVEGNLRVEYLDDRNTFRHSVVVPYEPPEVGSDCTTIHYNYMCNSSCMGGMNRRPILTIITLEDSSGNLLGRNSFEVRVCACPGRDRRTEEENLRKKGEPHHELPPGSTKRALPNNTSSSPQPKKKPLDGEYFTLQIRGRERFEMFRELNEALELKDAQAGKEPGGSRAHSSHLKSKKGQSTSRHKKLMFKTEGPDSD", "assay": "TOX21_p53_BLA_p3_ratio: Tox21 HCT-116 p53 Agonism Beta-lactamase Assay, Ratio, Phase 3 (AID 2283596)", "excerpt": "TOX21_p53_BLA_p3 is a cell-based, single-readout assay that uses HCT116, a human intestinal cell line, […] in a 1536-well plate.TOX21_p53_BLA_p3_ratio is an assay readout measuring reporter gene via receptor activity and designed using inducible reporter (beta lactamase induction) detected with GAL4 b-lactamase reporter gene. The signal is derived from the ratio of cleaved (ch2) to uncleaved (ch1) reporter gene substrate used as the measure of target activity.Data from the assay component TOX21_p53_BLA_p3_ratio was analyzed into 1 assay endpoint. This assay endpoint, TOX21_p53_BLA_p3_ratio, was analyzed in the positive analysis fitting direction relative to DMSO as the negative control and baseline of activity. Using a type of inducible reporter, gain-of-signal activity can be used to understand changes in the reporter gene as they relate to the gene TP53. Furthermore, this assay endpoint can be referred to as a primary readout, because this assay has produced multiple assay endpoints where this ratio serves a reporter gene function to understand target activity. To generalize the intended target to other relatable targets, this assay endpoint is annotated to the DNA binding intended target family, where the subfamily is tumor suppressor.\nThawing Method: Place 14 mL of pre-warmed thaw medium into a 15 mL of conical tub. Remove the vial of cells to be thawed from liquid nitrogen and thaw rapidly by placing at 37C in a water bath with gentle agitation for 1-2 minutes. Decontaminate the vial by wiping with 70% ethanol before opening in a biological safety cabinet. Transfer the vial contents drop-wise into 14 mL of thaw medium in a sterile 15-mL conical tub. Centrifuge cells at 900 rpm for 4 minutes and resuspend in thaw medium. Transfer contents to the T75 tissue culture flask containing Thaw Medium and place flask in a humidified 37C/5% CO2 incubator. Switch to growth medium at first passage.Propagation Method: Aspirate medium, rinse once in DPBS, add 0.25% Trypsin/EDTA and swirl to coat the cell evenly. Add an equal volume of Growth Medium to inactivate Trypsin after 2-3 minutes incubation at 37C. Centrifuge cells at 900 rpm for 4 minutes and resuspend in growth medium. Cell should be passage or fed at least twice a week.Assay Protocol: Harvest cells from culture in growth medium and resuspend in assay medium. 2.2 Dispense 4000 cells/5 uL/well into 1536-well black/clear bottom plates using a Multidrop dispenser. After the cells were incubated at 37C for 5 hours, 23 nL of compounds dissolved in DMSO were transferred to the assay plate by a PinTool resulting in a 217-fold dilution. Incubate the plates for 16 hours at 37C, 5% CO2. Add 1 uL of 6X LiveBLAzer FRET B/G (CCF4-AM) Substrate Mixture to each well using a BioRAPTR dispenser and incubate the plates at room temperature for 2 hours. Measure fluorescence intensity at 460 and 530 nm emission and 405 nm excitation by an Envision detector. Data is expressed as the ratio of 460nm/530nm emissions. Add 4 uL of Cell-titer Glo to each well using BioRAPTR and incubate the plates at room temperature for 2 hours. Measure fluorescence intensity by a VewLux plate reader."}
{"smiles": "C(=C/c1ccccc1)/c1ccccc1", "outcome": "inactive"}
{"smiles": "O=P(O)(OCc1ccccc1)OCc1ccccc1", "outcome": "inactive"}
{"smiles": "OCCN1CCN(CC/C=C2/c3ccccc3Sc3ccc(C(F)(F)F)cc32)CC1", "outcome": "inactive"}
{"smiles": "COc1ccc(OC)c(NC(=O)CC(C)=O)c1", "outcome": "inactive"}
{"smiles": "Cc1cc(C(C)(C)C)c(O)c(C)c1CC1=NCCN1", "outcome": "inactive"}
{"smiles": "CCC(COC(=O)CCS)(COC(=O)CCS)COC(=O)CCS", "AC50": "72.1 µM (active)"}
{"smiles": "O=C(O)c1cccc(C(=O)O)c1C(=O)O", "outcome": "inactive"}
{"smiles": "CC(=O)N/N=C/c1ccc([N+](=O)[O-])o1", "outcome": "inactive"}
{"smiles": "Cc1ncc(CO)c(CN)c1O", "outcome": "inactive"}
{"smiles": "O=C(OOC(=O)c1ccccc1)c1ccccc1", "outcome": "inactive"}
{"smiles": "NS(=O)(=O)c1cc2c(cc1Cl)NC(C1CC3C=CC1C3)NS2(=O)=O", "note": "(stereo not given)", "outcome": "inactive"}
{"smiles": "O=C(O)/C=C/c1ccc(Cn2ccnc2)cc1", "outcome": "inactive"}
{"smiles": "COc1ccc2cc([C@H](C)C(=O)O)ccc2c1", "outcome": "inactive"}
{"smiles": "CC(C)C[C@@H]1NC(=O)[C@H](CCCN)NC(=O)[C@H](C(C)C)NC(=O)[C@@H]2CCCN2C(=O)[C@@H](Cc2ccccc2)NC(=O)[C@H](CC(C)C)NC(=O)[C@H](CCCN)NC(=O)[C@H](C(C)C)NC(=O)[C@@H]2CCCN2C(=O)[C@@H](Cc2ccccc2)NC1=O", "note": "(cyclo(V[Orn]L[dF]PV[Orn]L[dF]P))", "outcome": "inactive"}
{"smiles": "CCOc1cc(-c2nccc3cc(OC)c(OC)cc23)cc(OCC)c1OCC", "outcome": "inactive"}
{"smiles": "C[C@@H](NCCCc1cccc(C(F)(F)F)c1)c1cccc2ccccc12", "AC50": "40.2 µM (active)"}
{"smiles": "O=C(CC(C(=O)OC1CCCCC1)S(=O)(=O)O)OC1CCCCC1", "note": "(stereo not given)", "outcome": "inactive"}
{"smiles": "COC(=O)C1=C(C)NC(C)=C(C(=O)OCC(C)=O)C1c1ccccc1[N+](=O)[O-]", "note": "(stereo not given)", "outcome": "inactive"}
{"smiles": "COc1cc(OC)c(C(=O)CCCN2CCCC2)c(OC)c1", "outcome": "inactive"}
{"smiles": "Cc1cc2c(C(C)C)c(O)c(O)c(C=O)c2c(O)c1-c1c(C)cc2c(C(C)C)c(O)c(O)c(C=O)c2c1O", "AC50": "29.9 µM (active)"}
{"smiles": "CCCCN1C=CN(C)C1", "outcome": "inactive"}
{"smiles": "C[Si](C)(C)O[Si](C)(C)O[Si](C)(C)C", "outcome": "inactive"}
{"smiles": "C[N+](C)(C)CC[N+]1(C)Cc2c(Cl)c(Cl)c(Cl)c(Cl)c2C1", "outcome": "inactive"}
{"smiles": "CC(C)n1nc(-c2cc3cc(O)ccc3[nH]2)c2c(N)ncnc21", "outcome": "inactive"}
{"smiles": "NC(=O)c1ccc([N+](=O)[O-])cc1Cl", "outcome": "inactive"}
{"smiles": "COC(=O)C(CN)c1c[nH]c2ccc(OC)cc12", "note": "(stereo not given)", "outcome": "inactive"}
{"smiles": "Cc1cc(C)c(S(=O)(=O)O)cc1N=Nc1cc(S(=O)(=O)O)c2ccccc2c1O", "outcome": "inactive"}
{"smiles": "Cc1cn[nH]c1", "outcome": "inactive"}
{"smiles": "CCCc1c(OCCCCc2nn[nH]n2)ccc(C(C)=O)c1O", "AC50": "30.1 µM (active)", "outcome": "inactive"}
{"smiles": "Cc1ccccc1S(=O)(=O)O", "outcome": "inactive"}
{"smiles": "CC[C@@]1([C@@H]2O[C@@H]([C@H]3O[C@@](O)(CO)[C@H](C)C[C@@H]3C)C[C@@H]2C)CC[C@H]([C@]2(C)CC[C@]3(C[C@H](O)[C@@H](C)[C@@H]([C@@H](C)[C@@H](OC)[C@H](C)C(=O)O)O3)O2)O1", "note": "(stereo in doubt)", "outcome": "inactive"}
{"smiles": "CC(C)NC(=O)c1ccccc1N", "outcome": "inactive"}
{"smiles": "C[C@H]1O[C@@H](n2cc(F)c(=O)[nH]c2=O)[C@H](O)[C@@H]1O", "AC50": "20.7 µM (active)"}
{"smiles": "Cc1ccc(S(=O)(=O)NC2CCCCC2)cc1", "outcome": "inactive"}
{"smiles": "COc1ccc(C(=O)Nc2ccccc2)cc1[N+](=O)[O-]", "outcome": "inactive"}
{"smiles": "CCN[C@@H]1C[C@H](N)[C@@H](OC2OC(CN)=CCC2N)[C@H](O)[C@H]1O[C@H]1OC[C@](C)(O)[C@H](NC)[C@H]1O", "note": "(stereo not given in full)", "outcome": "inactive"}
{"smiles": "CC[C@@H](CO)NCCN[C@@H](CC)CO", "outcome": "inactive"}
{"smiles": "CN1[C@@H]2CC[C@H]1CC(NC(=O)n1c(=O)[nH]c3ccccc31)C2", "note": "(stereo not given in full)", "outcome": "inactive"}
{"smiles": "O=C1c2ccccc2C(=O)c2cc(Cl)ccc21", "outcome": "inactive"}
